Laboratory results from PubChem BioAssay (NCATS).
Results filed as inconclusive are left out. Active and inactive are the calls of the source. Unless noted, calls come from the whole dose curve; as a rule, active = well fitted curve in the direction sought with a large enough effect; inconclusive = small, poorly fitted or top-dose-only effect, or another doubt; inactive = no such curve, though single readings can be large; an effect the other way counts as inactive or inconclusive.

Tests used:
[1] = Validation screen for small molecules that induce DNA re-replication in MCF 10A normal breast cells (AID 463097); note: nearly all actives have a fitted effect of over 60% in size
In short: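 Following 48 hr compound incubation (37 C, 5% CO2), MCF 10A cells receive Hoechst for 40 min at 37 C. Nuclei are then scanned (excitation 405 nm, emission 500-530 nm) for total fluorescence intensity.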

[2] = Cytometric Cell-Based qHTS for Inhibitors of the mTORC1 Signaling Pathway in MEF (Tsc2-/-, p53-/-) Cells (AID 2660);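 note: percent of cells above a phospho-rpS6 to PI ratio cutoff in each well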
In short: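 Percent of cells positive for normalized phospho-S6 staining is reported, with the cutoff set from rapamycin (7.5 nM) versus DMSO wells. Tsc2-/-, p53-/- MEFs received compound for 24 hrs.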

[3] = High Content Imaging Cell-Based qHTS for Inhibitors of the mTORC1 Signaling Pathway in MEF (Tsc2-/-, p53-/-) Cells (AID 2666); settings: at 38.3 µM (top of the series);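 note: percent of cells scored positive for phospho-rpS6 Ser235/236 immunostaining by imaging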
In short: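 Phospho-rpS6 (Ser235/236) immunofluorescence, normalized and scored as % positive cells using rapamycin and DMSO controls, was read in empty-vector Tsc2-/-, p53-/- MEFs after 24 h compound exposure at 37 C; propidium iodide counted cells.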

[4] = High Content Imaging Cell-Based qHTS for Inhibitors of the mTORC1 Signaling Pathway in MEF Cells (AID 2667);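 note: Tsc2-/- p53-/- MEFs stably re-expressing wild-type Tsc2 exposed 24 h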
In short: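 WT MEFs (Tsc2-/-, p53-/- re-expressing Tsc2), in DMEM + 10% FBS, were treated with compound for 24 h at 37 C. Cells were then fixed and stained for phospho-rpS6 Ser235/236 with propidium iodide as cell count. Values are % positive cells, with thresholds set against rapamycin-treated cells.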

[5] = Cytometry Cell-Based qHTS for Inhibitors of the mTORC1 Signaling Pathway in MEF cells (AID 2668);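 note: Tsc2-/- p53-/- mouse embryonic fibroblasts stably re-expressing wild-type Tsc2; percent cells positive for phospho-rpS6 Ser235/236 relative to propidium iodide stain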
In short: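 In MEFs grown in DMEM + 10% FBS, a 24 hrs compound exposure preceded imaging of phospho-rpS6 Ser235/236 by laser-scanning cytometry.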

[6] = molecular target: Ubiquitin carboxyl-terminal hydrolase 2 (Homo sapiens) (UniProt O75604); assay: qHTS Validation Assay for Inhibitors of Ubiquitin-specific Protease USP2a Using CHOP2 as the Reporter (AID 463106)
In short: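 USP2 core (10 nM final) was preincubated with compound 30 min at RT in pH 8.0 Tris/CaCl2/beta-ME/CHAPS buffer. Ub-CHOP2 and reporter substrate (25 nM final each) were then added, with fluorescence (Ex 485/Em 531) read after 60 min. Data were normalized to NEM full inhibition and fitted to concentration-response curves.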

[7] = molecular target: DNA polymerase III PolC-type (Bacillus subtilis (strain 168)) (UniProt P13267); assay: qHTS Validation Assay for the Inhibitors of DNA Replication in Gram-Positive Bacteria (AID 485295);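 note: reconstituted holoenzyme with PolC plus beta clamp SSB and primase; PicoGreen fluorescence of double-stranded DNA made on primed circular M13 template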
In short: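 Inhibition of DNA synthesis by the reconstituted PolC holoenzyme, monitored through PicoGreen staining of dsDNA formed from ssM13Gori, dNTPs and NTPs, with compound preincubation and room-temperature reaction.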

[8] = molecular target: Tumor susceptibility gene 101 protein (Homo sapiens) (UniProt Q99816); assay: qHTS Validation Assay for Iinhibitors of HIV-1 Budding by Blocking the Interaction of PTAP/TSG101 (AID 485342; calls by dose curve)
In short: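 Compound wells held the Tsg101 binding domain (10 uM) and a FITC-conjugated PTAP peptide (50 nM) in buffer at pH 7.5 containing 0.15 M NaCl and 0.01% Tween 20; polarization was recorded after 20 min, r.t.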

[9] = molecular target: Beta-2 adrenergic receptor (Homo sapiens) (UniProt P07550); assay: qHTS validation assay of beta-arrestin-biased ligands of beta2-adrenergic receptor (AID 485366)
In short: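 Luminescence from a tTA-responsive luciferase, induced when recombinant beta-arrestin is recruited to recombinant beta2-AR, served as the agonism signal. Cells were exposed to compound for 18 hr at 37 degrees C; titrations spanned up to 46 microM.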

[10] = molecular target: ATP-dependent 6-phosphofructokinase (Trypanosoma brucei brucei) (UniProt O15648); assay: qHTS Validation Assay to Find Inhibitors of T. brucei phosphofructokinase (AID 485368); settings: T. brucei PFK enzyme assay, qHTS 7-point titration; at 57.5 µM (top of the series)
In short: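 Activity was normalized between 1x (1.25 nM) PFK wells as no inhibition and enzyme-free wells as full inhibition, from luminescence after ADP-Glo detection of ADP made from 0.5 mM F6P and 0.1 mM ATP over 45 min.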

Measured: outcome

Sequence of Ubiquitin carboxyl-terminal hydrolase 2 (Homo sapiens) (O75604 whole entry, looked up): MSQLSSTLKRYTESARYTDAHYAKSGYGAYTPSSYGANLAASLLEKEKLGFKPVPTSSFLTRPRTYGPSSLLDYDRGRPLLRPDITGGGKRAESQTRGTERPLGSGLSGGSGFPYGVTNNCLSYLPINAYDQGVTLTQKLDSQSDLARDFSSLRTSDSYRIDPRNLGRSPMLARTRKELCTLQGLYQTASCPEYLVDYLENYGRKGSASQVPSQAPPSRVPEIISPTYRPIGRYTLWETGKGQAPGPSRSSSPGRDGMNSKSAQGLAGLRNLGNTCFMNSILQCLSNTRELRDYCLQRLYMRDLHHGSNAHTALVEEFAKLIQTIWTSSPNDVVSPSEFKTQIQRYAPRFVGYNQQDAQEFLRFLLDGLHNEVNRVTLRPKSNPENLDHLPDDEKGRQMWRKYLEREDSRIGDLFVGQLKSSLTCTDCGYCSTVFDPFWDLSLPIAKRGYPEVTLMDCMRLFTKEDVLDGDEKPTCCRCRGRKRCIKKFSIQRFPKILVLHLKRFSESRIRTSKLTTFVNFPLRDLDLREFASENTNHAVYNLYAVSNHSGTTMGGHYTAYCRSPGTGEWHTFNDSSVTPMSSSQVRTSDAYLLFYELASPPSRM
Sequence of Tumor susceptibility gene 101 protein (Homo sapiens) (Q99816 whole entry, looked up, the tested form may be a part): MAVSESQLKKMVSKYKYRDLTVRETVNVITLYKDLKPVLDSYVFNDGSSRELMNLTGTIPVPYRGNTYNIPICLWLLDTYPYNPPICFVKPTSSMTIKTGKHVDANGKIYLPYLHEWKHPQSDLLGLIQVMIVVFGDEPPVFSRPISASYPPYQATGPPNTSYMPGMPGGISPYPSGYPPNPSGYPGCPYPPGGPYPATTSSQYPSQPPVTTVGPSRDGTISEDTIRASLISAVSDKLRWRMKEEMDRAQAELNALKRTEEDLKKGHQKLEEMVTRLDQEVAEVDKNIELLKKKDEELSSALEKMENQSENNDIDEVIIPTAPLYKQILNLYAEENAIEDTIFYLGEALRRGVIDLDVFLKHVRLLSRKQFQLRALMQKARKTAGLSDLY
Sequence of Beta-2 adrenergic receptor (Homo sapiens) (P07550 whole entry, looked up): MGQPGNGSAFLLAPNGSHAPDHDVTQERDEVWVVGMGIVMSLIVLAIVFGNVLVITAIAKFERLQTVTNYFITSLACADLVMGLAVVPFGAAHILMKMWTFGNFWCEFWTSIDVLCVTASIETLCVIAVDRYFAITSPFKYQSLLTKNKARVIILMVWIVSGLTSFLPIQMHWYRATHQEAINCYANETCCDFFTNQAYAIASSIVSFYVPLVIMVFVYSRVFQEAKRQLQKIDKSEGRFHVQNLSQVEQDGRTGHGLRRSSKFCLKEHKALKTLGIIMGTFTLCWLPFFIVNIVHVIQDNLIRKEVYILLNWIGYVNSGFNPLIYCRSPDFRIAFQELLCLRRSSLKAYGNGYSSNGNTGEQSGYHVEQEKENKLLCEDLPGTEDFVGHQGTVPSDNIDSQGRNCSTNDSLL
Sequence of ATP-dependent 6-phosphofructokinase (Trypanosoma brucei brucei) (O15648 whole entry, looked up): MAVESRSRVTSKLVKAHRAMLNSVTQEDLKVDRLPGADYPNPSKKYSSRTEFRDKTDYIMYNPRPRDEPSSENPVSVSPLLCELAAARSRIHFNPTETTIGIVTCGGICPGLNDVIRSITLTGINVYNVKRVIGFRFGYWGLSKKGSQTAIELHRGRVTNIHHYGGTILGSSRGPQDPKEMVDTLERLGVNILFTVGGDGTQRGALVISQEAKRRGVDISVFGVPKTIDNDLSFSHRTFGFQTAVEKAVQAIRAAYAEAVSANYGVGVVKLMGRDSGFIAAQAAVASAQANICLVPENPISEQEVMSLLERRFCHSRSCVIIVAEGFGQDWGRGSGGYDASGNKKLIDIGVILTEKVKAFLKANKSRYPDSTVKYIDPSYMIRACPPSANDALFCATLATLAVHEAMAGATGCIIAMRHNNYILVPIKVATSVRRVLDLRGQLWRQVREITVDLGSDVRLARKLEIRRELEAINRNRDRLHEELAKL
Sequence of DNA polymerase III PolC-type (Bacillus subtilis (strain 168)) (P13267 whole entry, looked up): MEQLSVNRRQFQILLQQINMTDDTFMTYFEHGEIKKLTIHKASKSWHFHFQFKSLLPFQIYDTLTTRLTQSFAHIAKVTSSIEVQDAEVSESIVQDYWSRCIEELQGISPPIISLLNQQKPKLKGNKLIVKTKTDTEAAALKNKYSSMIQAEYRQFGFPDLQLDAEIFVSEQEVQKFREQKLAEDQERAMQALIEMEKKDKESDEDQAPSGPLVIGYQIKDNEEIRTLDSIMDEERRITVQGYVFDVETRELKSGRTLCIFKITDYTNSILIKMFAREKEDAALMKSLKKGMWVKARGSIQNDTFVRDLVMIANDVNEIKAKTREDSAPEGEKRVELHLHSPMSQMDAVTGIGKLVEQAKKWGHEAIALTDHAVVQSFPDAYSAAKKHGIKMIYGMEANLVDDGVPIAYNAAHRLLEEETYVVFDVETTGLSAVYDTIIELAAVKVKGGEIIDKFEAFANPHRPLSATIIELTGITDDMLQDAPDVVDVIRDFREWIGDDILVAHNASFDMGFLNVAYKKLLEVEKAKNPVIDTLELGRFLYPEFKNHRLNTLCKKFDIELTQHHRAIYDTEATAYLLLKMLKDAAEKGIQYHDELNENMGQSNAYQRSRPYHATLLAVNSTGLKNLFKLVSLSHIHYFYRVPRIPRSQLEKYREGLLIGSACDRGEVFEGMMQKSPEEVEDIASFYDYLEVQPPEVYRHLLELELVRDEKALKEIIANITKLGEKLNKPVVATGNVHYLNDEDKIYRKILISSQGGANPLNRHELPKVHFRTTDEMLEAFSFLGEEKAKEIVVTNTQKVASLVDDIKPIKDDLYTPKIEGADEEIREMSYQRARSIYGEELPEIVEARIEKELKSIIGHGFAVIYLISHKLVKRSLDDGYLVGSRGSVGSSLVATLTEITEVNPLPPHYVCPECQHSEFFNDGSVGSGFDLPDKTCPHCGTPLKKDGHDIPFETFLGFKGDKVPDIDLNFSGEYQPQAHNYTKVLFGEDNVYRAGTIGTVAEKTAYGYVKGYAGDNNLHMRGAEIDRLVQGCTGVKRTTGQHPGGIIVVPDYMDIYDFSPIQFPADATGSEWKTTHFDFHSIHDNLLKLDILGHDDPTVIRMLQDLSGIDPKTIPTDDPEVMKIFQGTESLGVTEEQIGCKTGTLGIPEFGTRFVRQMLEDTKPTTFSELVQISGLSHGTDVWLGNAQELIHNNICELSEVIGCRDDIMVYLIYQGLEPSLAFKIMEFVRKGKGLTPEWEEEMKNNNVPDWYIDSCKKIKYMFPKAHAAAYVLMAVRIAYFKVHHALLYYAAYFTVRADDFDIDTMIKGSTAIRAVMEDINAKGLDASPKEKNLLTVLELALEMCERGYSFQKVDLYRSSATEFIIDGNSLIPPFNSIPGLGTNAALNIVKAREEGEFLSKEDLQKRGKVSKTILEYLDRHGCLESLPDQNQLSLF

CC[N+](C)(C)Cc1ccccc1Br
inactive: [1]

CN1Cc2c(N)cccc2C(c2ccccc2)C1 (stereo unspecified)
inactive: [2] | [3] | [4] | [5] | [1] | [6] | [7] | [8] | [9] | [10]
